Results reported in PMC7862700, “An all-to-all approach to the identification of sequence-specific readers for epigenetic DNA modifications on cytosine”.

What was measured:
Assay in all cases: DAPPL (digital affinity profiling via proximity ligation, sequencing); 10 mM Tris-HCl pH 7.5, 50 mM NaCl, 1 mM DTT, 4% glycerol, room temperature, 30 min; GST-TFs on glutathione beads, 16-mer random dsDNA library, 0.1% formaldehyde crosslink after washing; high values mean tight binding
[1] = target: T1, FEV (Homo sapiens, UniProt Q99581 1-238); conditions: protein: recombinant; tags: N-terminal GST; dsDNA, one strand shown
T1 sequence: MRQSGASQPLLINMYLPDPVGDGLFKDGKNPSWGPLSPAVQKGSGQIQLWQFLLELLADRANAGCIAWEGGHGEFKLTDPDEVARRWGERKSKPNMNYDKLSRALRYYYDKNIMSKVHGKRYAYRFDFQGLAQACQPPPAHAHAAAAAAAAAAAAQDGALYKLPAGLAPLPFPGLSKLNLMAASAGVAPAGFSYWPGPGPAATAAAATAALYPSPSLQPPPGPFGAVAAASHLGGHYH
Procedure, shortened: (§1)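 Binding signal is each hexamer's read frequency for a factor divided by its frequency in the tag-only sample. The factors were GST-fused human transcription factors from yeast, captured on glutathione beads, DNA-barcoded and pooled with that sample. Pools were incubated with 200 nmole of a random double-stranded 16-mer DNA library in Tris/NaCl/DTT/glycerol buffer at room temperature for 30 min, then washed, crosslinked with 0.1% formaldehyde, proximity-ligated with BsaI/T4 ligase (1 h, 37 °C), PCR-amplified and sequenced on an Illumina NextSeq500.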

[2] = target: ETV5 (Homo sapiens, UniProt P41161 1-510); conditions: protein: recombinant; tags: N-terminal GST; dsDNA, one strand shown
ETV5, sequence (P41161 whole entry): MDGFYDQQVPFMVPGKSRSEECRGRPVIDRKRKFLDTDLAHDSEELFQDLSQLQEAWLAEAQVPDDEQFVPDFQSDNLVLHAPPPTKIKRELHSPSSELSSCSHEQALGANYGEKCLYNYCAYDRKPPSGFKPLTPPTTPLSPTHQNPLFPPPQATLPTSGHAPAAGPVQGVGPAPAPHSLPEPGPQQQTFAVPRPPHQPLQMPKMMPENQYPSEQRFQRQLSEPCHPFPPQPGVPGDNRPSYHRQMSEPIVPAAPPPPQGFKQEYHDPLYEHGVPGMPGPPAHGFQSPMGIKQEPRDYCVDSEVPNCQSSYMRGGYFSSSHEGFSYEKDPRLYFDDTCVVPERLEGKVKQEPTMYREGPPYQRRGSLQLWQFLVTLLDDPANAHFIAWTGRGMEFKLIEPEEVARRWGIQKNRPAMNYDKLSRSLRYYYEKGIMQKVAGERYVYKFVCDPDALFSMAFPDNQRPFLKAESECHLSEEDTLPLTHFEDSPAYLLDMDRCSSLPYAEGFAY
Procedure, shortened: as §1

[3] = target: HSF1 (Homo sapiens, UniProt Q00613 1-529); conditions: protein: recombinant; tags: N-terminal GST; chain copies: 3; dsDNA, one strand shown
HSF1, sequence (Q00613 whole entry): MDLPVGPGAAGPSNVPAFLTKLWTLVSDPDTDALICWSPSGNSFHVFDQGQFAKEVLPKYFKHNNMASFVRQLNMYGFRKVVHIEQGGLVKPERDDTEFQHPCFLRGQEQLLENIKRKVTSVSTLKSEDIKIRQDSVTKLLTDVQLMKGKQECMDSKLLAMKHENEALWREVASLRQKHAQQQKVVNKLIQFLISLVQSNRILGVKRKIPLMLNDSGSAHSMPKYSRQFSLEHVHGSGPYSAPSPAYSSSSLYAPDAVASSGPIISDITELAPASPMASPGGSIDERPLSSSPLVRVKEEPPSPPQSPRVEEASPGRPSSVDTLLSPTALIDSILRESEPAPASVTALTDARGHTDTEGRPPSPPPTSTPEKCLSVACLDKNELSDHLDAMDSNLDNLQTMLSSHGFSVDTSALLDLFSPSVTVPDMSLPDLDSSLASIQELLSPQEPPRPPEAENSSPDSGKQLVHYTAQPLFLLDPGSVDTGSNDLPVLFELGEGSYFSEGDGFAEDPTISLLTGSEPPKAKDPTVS
Procedure, shortened: as §1

[4] = target: T2, SPIC (Homo sapiens, UniProt Q8N5J4 1-248); conditions: protein: recombinant; tags: N-terminal GST; dsDNA, one strand shown
T2 sequence: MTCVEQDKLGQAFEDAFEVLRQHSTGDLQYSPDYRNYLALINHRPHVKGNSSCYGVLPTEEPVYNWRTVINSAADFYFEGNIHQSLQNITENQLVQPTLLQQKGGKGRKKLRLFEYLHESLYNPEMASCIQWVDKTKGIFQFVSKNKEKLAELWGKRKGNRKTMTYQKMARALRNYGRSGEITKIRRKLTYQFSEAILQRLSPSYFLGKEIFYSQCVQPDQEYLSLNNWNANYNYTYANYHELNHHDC
Procedure, shortened: as §1

[5] = target: ELF4 (Homo sapiens, UniProt Q99607 1-663); conditions: protein: recombinant; tags: N-terminal GST; dsDNA, one strand shown
ELF4, sequence (Q99607 whole entry): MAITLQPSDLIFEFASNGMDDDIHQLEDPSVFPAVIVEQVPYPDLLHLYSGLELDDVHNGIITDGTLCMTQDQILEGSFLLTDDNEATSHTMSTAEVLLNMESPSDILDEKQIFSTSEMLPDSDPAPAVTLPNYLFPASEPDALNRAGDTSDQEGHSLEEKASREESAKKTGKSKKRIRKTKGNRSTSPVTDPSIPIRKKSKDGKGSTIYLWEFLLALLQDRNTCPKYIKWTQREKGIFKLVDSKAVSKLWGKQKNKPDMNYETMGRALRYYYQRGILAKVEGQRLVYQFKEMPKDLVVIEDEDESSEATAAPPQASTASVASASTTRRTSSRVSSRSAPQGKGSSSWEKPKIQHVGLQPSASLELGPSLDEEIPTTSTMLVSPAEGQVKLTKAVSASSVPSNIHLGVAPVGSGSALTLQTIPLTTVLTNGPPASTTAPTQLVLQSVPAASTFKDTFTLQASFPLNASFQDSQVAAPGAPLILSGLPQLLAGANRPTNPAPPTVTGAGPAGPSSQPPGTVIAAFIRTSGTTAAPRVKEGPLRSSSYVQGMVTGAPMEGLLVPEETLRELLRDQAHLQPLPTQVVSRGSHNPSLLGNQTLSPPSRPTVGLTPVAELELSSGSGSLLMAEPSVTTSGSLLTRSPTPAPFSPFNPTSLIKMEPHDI
Procedure, shortened: as §1

[6] = target: T3, ELK4 (Homo sapiens, UniProt P28324-2 1-405); conditions: protein: recombinant; tags: N-terminal GST; dsDNA, one strand shown
T3 sequence: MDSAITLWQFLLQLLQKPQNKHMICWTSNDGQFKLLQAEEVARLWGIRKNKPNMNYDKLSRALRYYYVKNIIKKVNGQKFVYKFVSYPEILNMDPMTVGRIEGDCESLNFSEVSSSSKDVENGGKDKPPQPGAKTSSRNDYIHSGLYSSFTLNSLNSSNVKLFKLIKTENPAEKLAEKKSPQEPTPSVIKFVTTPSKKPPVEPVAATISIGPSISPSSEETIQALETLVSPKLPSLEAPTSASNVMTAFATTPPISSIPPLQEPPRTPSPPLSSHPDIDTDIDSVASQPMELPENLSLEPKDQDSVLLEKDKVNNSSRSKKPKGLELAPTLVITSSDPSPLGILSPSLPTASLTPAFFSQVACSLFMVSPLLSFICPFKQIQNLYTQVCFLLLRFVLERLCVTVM
Procedure, shortened: as §1

[7] = target: T4, ETV2 (Homo sapiens, UniProt O00321 1-342); conditions: protein: recombinant; tags: N-terminal GST; dsDNA, one strand shown
T4 sequence: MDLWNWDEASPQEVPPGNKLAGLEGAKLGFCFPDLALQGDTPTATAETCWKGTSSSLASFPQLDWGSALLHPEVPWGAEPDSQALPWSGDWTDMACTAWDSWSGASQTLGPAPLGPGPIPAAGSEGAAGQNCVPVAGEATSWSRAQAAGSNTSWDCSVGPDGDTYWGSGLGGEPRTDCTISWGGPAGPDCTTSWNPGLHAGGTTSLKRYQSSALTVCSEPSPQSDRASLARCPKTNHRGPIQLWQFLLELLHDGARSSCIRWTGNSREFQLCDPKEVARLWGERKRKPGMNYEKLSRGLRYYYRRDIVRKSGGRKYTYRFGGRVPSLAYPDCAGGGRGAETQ
Procedure, shortened: as §1

[8] = target: T5, ELF3 (Homo sapiens, UniProt P78545 1-371); conditions: protein: recombinant; tags: N-terminal GST; dsDNA, one strand shown
T5 sequence: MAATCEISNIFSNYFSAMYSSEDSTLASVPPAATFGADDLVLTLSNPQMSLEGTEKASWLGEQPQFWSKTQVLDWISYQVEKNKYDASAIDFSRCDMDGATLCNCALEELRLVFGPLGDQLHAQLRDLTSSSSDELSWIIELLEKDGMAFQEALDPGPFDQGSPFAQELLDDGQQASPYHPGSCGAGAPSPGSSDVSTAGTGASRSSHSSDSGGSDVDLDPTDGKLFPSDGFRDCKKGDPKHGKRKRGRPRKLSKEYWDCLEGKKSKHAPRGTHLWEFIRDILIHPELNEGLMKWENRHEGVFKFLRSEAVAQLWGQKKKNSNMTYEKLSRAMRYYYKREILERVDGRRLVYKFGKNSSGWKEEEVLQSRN
Procedure, shortened: as §1

[9] = target: CRX (Homo sapiens, UniProt O43186 1-299); conditions: protein: recombinant; tags: N-terminal GST; dsDNA, one strand shown
CRX, sequence (O43186 whole entry): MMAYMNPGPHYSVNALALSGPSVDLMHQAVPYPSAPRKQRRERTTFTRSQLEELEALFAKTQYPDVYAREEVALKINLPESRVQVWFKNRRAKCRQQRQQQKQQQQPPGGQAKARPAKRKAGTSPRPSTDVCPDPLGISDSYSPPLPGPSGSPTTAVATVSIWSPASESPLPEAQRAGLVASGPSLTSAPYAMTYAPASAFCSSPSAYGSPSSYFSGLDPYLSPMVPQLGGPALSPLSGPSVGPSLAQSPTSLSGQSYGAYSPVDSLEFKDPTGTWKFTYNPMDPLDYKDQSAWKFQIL
Procedure, shortened: as §1

[10] = target: ETV1 (Homo sapiens, UniProt P50549 1-477); conditions: protein: recombinant; tags: N-terminal GST; dsDNA, one strand shown
ETV1, sequence (P50549 whole entry): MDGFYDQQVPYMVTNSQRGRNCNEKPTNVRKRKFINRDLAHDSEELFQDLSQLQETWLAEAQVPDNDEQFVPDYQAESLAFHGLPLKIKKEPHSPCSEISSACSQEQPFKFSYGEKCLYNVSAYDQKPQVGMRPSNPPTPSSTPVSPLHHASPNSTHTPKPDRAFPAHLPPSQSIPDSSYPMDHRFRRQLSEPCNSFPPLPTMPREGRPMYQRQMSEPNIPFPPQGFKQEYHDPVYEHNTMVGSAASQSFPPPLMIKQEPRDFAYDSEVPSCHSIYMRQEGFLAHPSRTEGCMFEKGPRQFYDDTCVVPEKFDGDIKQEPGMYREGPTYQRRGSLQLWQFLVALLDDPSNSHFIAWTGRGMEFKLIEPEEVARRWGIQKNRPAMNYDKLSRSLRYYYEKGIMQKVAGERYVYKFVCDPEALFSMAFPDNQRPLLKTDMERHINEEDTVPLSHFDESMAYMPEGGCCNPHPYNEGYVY
Procedure, shortened: as §1

[11] = target: T6, ERF (Homo sapiens, UniProt P50548 1-548); conditions: protein: recombinant; tags: N-terminal GST; dsDNA, one strand shown
T6 sequence: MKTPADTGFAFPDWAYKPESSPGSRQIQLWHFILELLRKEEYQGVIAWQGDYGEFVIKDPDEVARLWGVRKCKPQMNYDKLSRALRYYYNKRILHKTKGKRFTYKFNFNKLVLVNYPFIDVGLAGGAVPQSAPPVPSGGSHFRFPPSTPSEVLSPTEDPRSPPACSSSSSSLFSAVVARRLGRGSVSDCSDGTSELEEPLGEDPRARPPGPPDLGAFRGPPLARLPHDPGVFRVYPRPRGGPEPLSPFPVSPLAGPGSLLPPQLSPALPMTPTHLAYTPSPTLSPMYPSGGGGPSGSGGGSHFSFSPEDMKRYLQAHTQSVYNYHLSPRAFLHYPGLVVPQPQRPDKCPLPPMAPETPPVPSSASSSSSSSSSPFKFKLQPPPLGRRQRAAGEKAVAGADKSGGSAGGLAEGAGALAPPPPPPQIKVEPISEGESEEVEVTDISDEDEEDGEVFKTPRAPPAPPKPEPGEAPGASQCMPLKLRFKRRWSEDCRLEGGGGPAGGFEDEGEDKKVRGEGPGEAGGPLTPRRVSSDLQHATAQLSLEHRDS
Procedure, shortened: as §1

[12] = target: T7, ETV3L (Homo sapiens, UniProt Q6ZN32 1-361); conditions: protein: recombinant; tags: N-terminal GST; dsDNA, one strand shown
T7 sequence: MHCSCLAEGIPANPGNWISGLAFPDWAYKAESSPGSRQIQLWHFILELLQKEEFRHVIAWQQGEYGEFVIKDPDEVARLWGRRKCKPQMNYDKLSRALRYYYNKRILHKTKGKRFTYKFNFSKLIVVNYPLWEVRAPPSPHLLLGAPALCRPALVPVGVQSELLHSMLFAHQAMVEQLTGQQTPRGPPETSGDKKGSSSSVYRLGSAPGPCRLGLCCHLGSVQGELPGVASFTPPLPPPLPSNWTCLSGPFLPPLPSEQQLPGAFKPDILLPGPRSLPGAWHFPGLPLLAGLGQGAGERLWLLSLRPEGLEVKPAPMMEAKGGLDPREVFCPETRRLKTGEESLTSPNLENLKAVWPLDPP
Procedure, shortened: as §1

[13] = target: T8, ETS2 (Homo sapiens, UniProt P15036 1-469); conditions: protein: recombinant; tags: N-terminal GST; dsDNA, one strand shown
T8 sequence: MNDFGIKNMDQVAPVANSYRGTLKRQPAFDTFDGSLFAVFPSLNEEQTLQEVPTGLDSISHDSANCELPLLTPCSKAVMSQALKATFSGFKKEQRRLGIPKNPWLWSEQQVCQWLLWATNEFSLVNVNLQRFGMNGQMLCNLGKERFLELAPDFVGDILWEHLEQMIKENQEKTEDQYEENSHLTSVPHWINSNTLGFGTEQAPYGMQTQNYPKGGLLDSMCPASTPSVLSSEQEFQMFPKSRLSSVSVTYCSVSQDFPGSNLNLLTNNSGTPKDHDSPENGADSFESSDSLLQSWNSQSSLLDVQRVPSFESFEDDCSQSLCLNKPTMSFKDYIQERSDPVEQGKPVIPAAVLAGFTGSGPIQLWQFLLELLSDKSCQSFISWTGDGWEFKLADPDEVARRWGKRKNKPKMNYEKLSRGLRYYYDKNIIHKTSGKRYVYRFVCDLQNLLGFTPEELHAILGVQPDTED
Procedure, shortened: as §1

[14] = target: T9, SPDEF (Homo sapiens, UniProt O95238 1-335); conditions: protein: recombinant; tags: N-terminal GST; dsDNA, one strand shown
T9 sequence: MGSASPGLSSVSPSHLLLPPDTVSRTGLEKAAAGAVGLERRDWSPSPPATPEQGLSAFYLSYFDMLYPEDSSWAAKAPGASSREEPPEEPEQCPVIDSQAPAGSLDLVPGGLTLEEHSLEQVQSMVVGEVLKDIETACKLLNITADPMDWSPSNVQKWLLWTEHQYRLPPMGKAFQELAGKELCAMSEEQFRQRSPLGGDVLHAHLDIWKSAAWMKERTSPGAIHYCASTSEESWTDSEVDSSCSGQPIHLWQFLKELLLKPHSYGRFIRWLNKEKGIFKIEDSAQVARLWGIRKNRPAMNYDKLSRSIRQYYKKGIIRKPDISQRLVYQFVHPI
Procedure, shortened: as §1

[15] = target: T10, ETV7 (Homo sapiens, UniProt Q9Y603 1-341); conditions: protein: recombinant; tags: N-terminal GST; dsDNA, one strand shown
T10 sequence: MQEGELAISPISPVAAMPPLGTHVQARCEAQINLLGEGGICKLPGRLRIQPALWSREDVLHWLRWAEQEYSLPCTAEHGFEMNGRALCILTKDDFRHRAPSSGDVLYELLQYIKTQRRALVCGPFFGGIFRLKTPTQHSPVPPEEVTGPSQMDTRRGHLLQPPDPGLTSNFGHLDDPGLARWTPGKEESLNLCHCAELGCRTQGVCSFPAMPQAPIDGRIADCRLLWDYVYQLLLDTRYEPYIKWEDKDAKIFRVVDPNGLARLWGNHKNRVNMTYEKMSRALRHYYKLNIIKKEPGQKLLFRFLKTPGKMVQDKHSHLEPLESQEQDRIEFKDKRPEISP
Procedure, shortened: as §1

[16] = target: T11, ELF5 (Homo sapiens, UniProt Q9UKW6-2 1-255); conditions: protein: recombinant; tags: N-terminal GST; dsDNA, one strand shown
T11 sequence: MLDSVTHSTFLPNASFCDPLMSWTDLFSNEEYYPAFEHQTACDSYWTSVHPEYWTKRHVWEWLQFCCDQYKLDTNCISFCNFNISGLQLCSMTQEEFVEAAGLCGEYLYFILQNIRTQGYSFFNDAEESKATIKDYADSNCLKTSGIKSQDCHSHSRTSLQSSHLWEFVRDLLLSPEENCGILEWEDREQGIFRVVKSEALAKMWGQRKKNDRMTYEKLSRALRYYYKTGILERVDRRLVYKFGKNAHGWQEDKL
Procedure, shortened: as §1

[17] = target: T12, ETV3 (Homo sapiens, UniProt P41162-2 1-143); conditions: protein: recombinant; tags: N-terminal GST; dsDNA, one strand shown
T12 sequence: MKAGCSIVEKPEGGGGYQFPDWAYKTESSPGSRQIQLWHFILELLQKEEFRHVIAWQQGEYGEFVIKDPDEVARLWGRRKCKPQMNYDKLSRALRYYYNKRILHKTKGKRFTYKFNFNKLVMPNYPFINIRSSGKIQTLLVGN
Procedure, shortened: as §1

[18] = target: ETV6 (Homo sapiens, UniProt P41212 1-452); conditions: protein: recombinant; tags: N-terminal GST; dsDNA, one strand shown
ETV6, sequence (P41212 whole entry): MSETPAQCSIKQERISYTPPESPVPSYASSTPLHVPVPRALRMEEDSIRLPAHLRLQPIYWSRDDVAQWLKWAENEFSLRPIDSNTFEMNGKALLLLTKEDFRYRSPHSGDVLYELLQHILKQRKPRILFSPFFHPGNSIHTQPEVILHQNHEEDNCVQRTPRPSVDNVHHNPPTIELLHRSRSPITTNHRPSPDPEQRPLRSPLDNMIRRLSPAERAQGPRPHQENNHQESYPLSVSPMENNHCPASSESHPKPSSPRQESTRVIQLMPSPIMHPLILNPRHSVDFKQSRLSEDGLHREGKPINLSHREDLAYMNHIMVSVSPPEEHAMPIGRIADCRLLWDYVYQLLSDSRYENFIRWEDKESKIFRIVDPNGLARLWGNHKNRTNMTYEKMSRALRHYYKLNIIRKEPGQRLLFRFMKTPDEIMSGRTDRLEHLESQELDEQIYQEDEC
Procedure, shortened: as §1

TTCGAG was tested, and the binding signal [1] was 1.21 fold enrichment (6-mer frequency, TF over GST control), the binding signal [2] was 1.28 fold enrichment (6-mer frequency, TF over GST control) and the binding signal [3] was 4.43 fold enrichment (6-mer frequency, TF over GST control). For the same sequence, the binding signal [4] was 1.13 fold enrichment (6-mer frequency, TF over GST control), the binding signal [5] was 1.29 fold enrichment (6-mer frequency, TF over GST control) and the binding signal [6] was 1.26 fold enrichment (6-mer frequency, TF over GST control). The binding signal [7] was 1.14 fold enrichment (6-mer frequency, TF over GST control), the binding signal [8] was 1.25 fold enrichment (6-mer frequency, TF over GST control) and the binding signal [9] was 1.96 fold enrichment (6-mer frequency, TF over GST control). For the same sequence, the binding signal [10] was 1.37 fold enrichment (6-mer frequency, TF over GST control), the binding signal [11] was 1.23 fold enrichment (6-mer frequency, TF over GST control) and the binding signal [12] was 1.36 fold enrichment (6-mer frequency, TF over GST control). The binding signal [13] was 1.26 fold enrichment (6-mer frequency, TF over GST control), the binding signal [14] was 1.19 fold enrichment (6-mer frequency, TF over GST control) and the binding signal [15] was 1.18 fold enrichment (6-mer frequency, TF over GST control). The binding signal [16] was 1.14 fold enrichment (6-mer frequency, TF over GST control), the binding signal [17] was 1.09 fold enrichment (6-mer frequency, TF over GST control) and the binding signal [18] was 1.28 fold enrichment (6-mer frequency, TF over GST control).
